In PubChem BioAssay (NCI):
The panel holds about 83,000 compounds, 20% with a hit somewhere; the sample as a whole holds those more often.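 In brief: 96-well plates, 48 h treatment, single concentration, percent growth endpoint.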 Calls of active or inactive are those of the source. The calls were made as follows: active = growth percent below 10; inactive = the rest.

What was measured:
Assay in all cases: NCI-60 one-dose screen, 48 h (100 = growth as untreated, 0 = no growth, -100 = all killed)
Settings in all cases: 10 µM unless noted
NCI-H23 lung = tested on: NCI-H23 lung
NCI-H226 lung = tested on: NCI-H226 lung
NCI-H322M lung = tested on: NCI-H322M lung
HOP-62 NSCLC = tested on: HOP-62 NSCLC
NCI-H460 lung = tested on: NCI-H460 lung
HOP-92 NSCLC = tested on: HOP-92 NSCLC
NCI-H522 lung = tested on: NCI-H522 lung
A549/ATCC NSCLC = tested on: A549/ATCC NSCLC
786-0 renal = tested on: 786-0 renal
COLO 205 colon = tested on: COLO 205 colon

Measured: growth

CN(C)c1ccc(/C=C/C(=O)c2ccc(Nc3nc(Nc4ccc(F)cc4)nc(Nc4ccc(Cl)cc4)n3)cc2)cc1
inactive: NCI-H23 lung 73.3% | NCI-H226 lung 89.3% | NCI-H322M lung 95.7% | HOP-62 NSCLC 78.3% | NCI-H460 lung 62.7% | HOP-92 NSCLC 51.3% | NCI-H522 lung 56.4% | A549/ATCC NSCLC 53% | 786-0 renal 71.2% | COLO 205 colon 64.2%

Cc1ccc(C(=O)c2ccc(CC(=O)N/N=C/c3ccc(O)cc3O)n2C)cc1
inactive: NCI-H23 lung 42.4% | NCI-H226 lung 65.7% | NCI-H322M lung 38% | HOP-62 NSCLC 40.6% | NCI-H460 lung 21.1% | HOP-92 NSCLC 83.1% | NCI-H522 lung 55.5% | A549/ATCC NSCLC 46.6% | 786-0 renal 43.4% | COLO 205 colon 41.8%

Cc1ccc2nc(Cl)c(Cn3nnnc3SCc3ccccc3)cc2c1
inactive: NCI-H23 lung 91.8% | NCI-H226 lung 79.6% | NCI-H322M lung 105% | HOP-62 NSCLC 86% | NCI-H460 lung 98.4% | HOP-92 NSCLC 70.6% | NCI-H522 lung 77.5% | A549/ATCC NSCLC 92.5% | 786-0 renal 95% | COLO 205 colon 110%

CC1(C)CC2=C3C=C[C@@H]4[C@@]5(C)CC[C@H](O)C(C)(C)[C@@H]5CC[C@@]4(C)[C@]3(C)CC[C@@]2(C(=O)O)CC1=O
inactive: NCI-H23 lung 41.2% | NCI-H226 lung 32.3% | NCI-H322M lung 55.1% | HOP-62 NSCLC 50.9% | NCI-H460 lung 63.2% | NCI-H522 lung 51.2% | A549/ATCC NSCLC 39.2% | 786-0 renal 21.1% | COLO 205 colon 67%
active: HOP-92 NSCLC -5.32%

CN1CCN(Cc2ccc(NC(=O)c3cncc(C#Cc4cnn5ccccc45)c3)cc2C(F)(F)F)CC1
active: NCI-H23 lung -43.9% | NCI-H226 lung -11.6% | NCI-H322M lung -2.81% | HOP-62 NSCLC -15.4% | NCI-H460 lung -22.5% | HOP-92 NSCLC -7.15% | NCI-H522 lung -14.7% | A549/ATCC NSCLC 4.64% | 786-0 renal 4.29% | COLO 205 colon -33.6%

COC(=O)c1nc(-c2ccccc2)oc1S(=O)(=O)N1CCC(C(N)=O)CC1
inactive: NCI-H23 lung 90.4% | NCI-H226 lung 85.2% | NCI-H322M lung 93.6% | HOP-62 NSCLC 104% | NCI-H460 lung 102% | HOP-92 NSCLC 23.7% | A549/ATCC NSCLC 98.8% | 786-0 renal 51.9% | COLO 205 colon 20.6%
active: NCI-H522 lung 0.81%

COc1cccc(C(=O)OCC(O)C(=O)NC23CC4CC(CC(C4)C2)C3)c1 (stereo not drawn)
inactive: NCI-H23 lung 102% | NCI-H226 lung 93.5% | NCI-H322M lung 96.4% | HOP-62 NSCLC 104% | NCI-H460 lung 101% | HOP-92 NSCLC 91.7% | NCI-H522 lung 86.1% | A549/ATCC NSCLC 90.1% | 786-0 renal 101% | COLO 205 colon 111%

CN(Cc1cnc2nc(N)nc(N)c2n1)c1c(Cl)cc(C(=O)NC(CCC(=O)O)C(=O)O)cc1Cl (stereo not drawn)
inactive: NCI-H23 lung 25.8% | NCI-H226 lung 67.5% | NCI-H322M lung 31.2% | HOP-62 NSCLC 23.8% | NCI-H460 lung 20.2% | HOP-92 NSCLC 15.4% | NCI-H522 lung 24.5% | A549/ATCC NSCLC 15.6% | 786-0 renal 12.7% | COLO 205 colon 53%

CC(C)CCC[C@@H](C)C1CCC2C3CCC4=C/C(=N/OCCN(C)C)CC[C@]4(C)C3CC[C@@]21C (stereo partly drawn)
inactive: NCI-H23 lung 84.7% | NCI-H226 lung 95.8% | NCI-H322M lung 79.9% | HOP-62 NSCLC 80.5% | NCI-H460 lung 98.5% | HOP-92 NSCLC 50% | NCI-H522 lung 66.3% | A549/ATCC NSCLC 77.7% | 786-0 renal 76% | COLO 205 colon 98%

CC1O[C@@H]2C[C@@](O)([C@H]1O)n1c3ccccc3c3c4c(c5c6ccccc6n2c5c31)C(=O)NC4=O (stereo partly drawn)
inactive: NCI-H23 lung 33.7% | NCI-H226 lung 37.2% | NCI-H322M lung 62.8% | HOP-62 NSCLC 13.4% | NCI-H460 lung 11.3% | HOP-92 NSCLC 121% | NCI-H522 lung 30.7% | A549/ATCC NSCLC 32.3% | 786-0 renal 48.8% | COLO 205 colon 11.2%

N#CCC1=NC(c2cccs2)=Nc2ccccc2S1
inactive: NCI-H23 lung 94.6% | NCI-H226 lung 82.4% | NCI-H322M lung 101% | HOP-62 NSCLC 89.6% | NCI-H460 lung 97.7% | HOP-92 NSCLC 71.7% | NCI-H522 lung 57.4% | A549/ATCC NSCLC 96% | 786-0 renal 98.6% | COLO 205 colon 107%

Cc1ccccc1OCC(O)COc1ccccc1C
inactive: NCI-H23 lung 404% | NCI-H226 lung 97.9% | NCI-H322M lung 95.4% | HOP-62 NSCLC 96.2% | NCI-H460 lung 96.8% | HOP-92 NSCLC 93.9% | NCI-H522 lung 77% | A549/ATCC NSCLC 84.2% | 786-0 renal 100% | COLO 205 colon 98.2%

Cc1cc2nc(-c3c(-c4ccc(F)cc4)nc4sccn34)[nH]c2cc1C
inactive: NCI-H23 lung 94% | NCI-H226 lung 97.5% | NCI-H322M lung 99.7% | HOP-62 NSCLC 108% | NCI-H460 lung 106% | HOP-92 NSCLC 86.1% | A549/ATCC NSCLC 95.6% | 786-0 renal 86.3% | COLO 205 colon 105%

Cn1c(/C=C/[N+](=O)[O-])cc2ccccc21
inactive: NCI-H322M lung 105% | HOP-62 NSCLC 76.7% | NCI-H460 lung 62.7% | HOP-92 NSCLC 84% | NCI-H522 lung 70.5% | A549/ATCC NSCLC 48% | 786-0 renal 75.7% | COLO 205 colon 12.5%
active: NCI-H23 lung -24.5% | NCI-H226 lung 4.78%

COc1ccc(-c2cc(C(=O)N3N=C(c4ccc(N)cc4)CC3c3ccccc3)c3ccccc3n2)cc1 (stereo not drawn)
inactive: NCI-H23 lung 56.7% | NCI-H226 lung 77.3% | NCI-H322M lung 47.1% | HOP-62 NSCLC 30.6% | NCI-H460 lung 18.2% | HOP-92 NSCLC 34.5% | A549/ATCC NSCLC 39.4% | 786-0 renal 37.3% | COLO 205 colon 10.8%
